Shown are actives, neighbours in structure and some others; about 15% of the full set was active somewhere.
SARS PLP yeast = SARS-CoV PLP inhibition in yeast; S. cerevisiae expressing SARS-CoV PLpro, growth rescue; Potency, µM (highest dose often 32.9 µM), without a hit: at the highest dose activity, positive = growth rescue, usual class: activators; actives 0.19% (n = 330,000); calls by dose curve; also: potency is read from the fitted curve at half-maximal effect; 0% is about no effect; nearly all actives have a fitted effect of over 55% in size
HCMV inh = human cytomegalovirus inhibition | HFF cells, HCMV-luciferase reporter, 72 h; active compounds read low | activity change, negative = inhibition, % at 57.5 µM | actives 4.5% (n = 410,000); in the data active = activity change below about -60%; inconclusive = no clear call, values can overlap the other calls; inactive = above about -39%; also: % is scaled to controls: 0 for no effect and ±100 for the full control effect
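Inhibition of viral replication was scored as loss of reporter luminescence in HFFs infected with HCMV-luciferase (MOI 1 PFU/cell) for 72 h; compounds tested at 2 doses, normalized to buffer and Salinomycin controls.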
HCV inh = inhibitors of hepatitis C virus infection | actives 3.4% (n = 340,000) | Huh7.5.1 HCVcc-Cre infection, luciferase reporter, 44 h | Potency, µM (titrated, usually from 41.8 µM), for the others: at the top dose activity change, negative = inhibition, usual class: inhibitors; also: potency is read from the fitted curve at half-maximal effect; % is scaled to controls: 0 for no effect and ±100 for the full control effect
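HCVcc-Cre virus at an moi near 0.5 was added right after compound to cells cultured 4 h from seeding (1,000 cells/well). Luciferase activity was determined 44 h later, 15 min after substrate addition at RT.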
Pf growth 96h = inhibits malaria parasite growth, 96 h | P. falciparum luciferase reporter growth, 96 h | Potency, µM (titrated, usually from 28.7 µM), for inactives: at the top dose activity change, negative = inhibition, actives largely listed as inhibitors | actives 6.9% (n = 320,000); also: potency is read from the fitted curve at half-maximal effect; % is scaled to controls: 0 for no effect and ±100 for the full control effect
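P. falciparum expressing integrated firefly luciferase grown in erythrocytes (2% hematocrit, 0.05% parasitemia final) with compounds for 96 hours at 37 C, 5% CO2. Growth inhibition read as loss of luminescence after adding luciferase detection reagent.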
Pf growth 48h = inhibits P. falciparum growth in the first generation, 48 h. P. falciparum luciferase growth in erythrocytes, 48 h. Potency, µM (top dose mostly 28.7 µM), for inactives: at the top dose activity change, negative = inhibition, usual class: inhibitors. actives 5.9% (n = 310,000); also: potency is read from the fitted curve at half-maximal effect; % is scaled to controls: 0 for no effect and ±100 for the full control effect
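First compound was added to culture medium, then infected red cells at 0.1% parasitemia and 2% hematocrit (final). After incubation at 37 C under 5% CO2, luciferase detection reagent was dispensed and light output recorded.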
Sm TGR block = blocks Schistosoma mansoni thioredoxin glutathione reductase | Q962Y6 | purified TGR, DTNB reduction, TNB absorbance 405 nm | Potency, µM (series often up to 114 µM), for the others: at the top dose activity change, negative = inhibition, actives largely listed as inhibitors | actives 3% (n = 360,000) | AID 485364; also: potency is read from the fitted curve at half-maximal effect; % is scaled to controls: 0 for no effect and ±100 for the full control effect; nearly all actives have a fitted effect of over 60% in size
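Kinetic colorimetric format: TGR-catalysed, NADPH-driven DTNB reduction monitored via TNB absorbance. Enzyme dispensed at 20 nM; compound exposure 15 min at room temperature before reaction start.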
* marks the source's active call; other numbers are inactive results; u = inconclusive; x = not tested or not shown; + = active, no number; [ ] = dose if it differs, or a comment. Unless noted, calls follow the shape of the dose curve; as a rule, active = well fitted curve in the direction sought with a large enough effect; inconclusive = small, poorly fitted or top-dose-only effect, or another doubt; inactive = no such curve, though single readings can be large; an effect the other way counts as inactive or inconclusive.

SMILES	SARS PLP yeast	HCMV inh	HCV inh	Pf growth 96h	Pf growth 48h	Sm TGR block
CCN1C(=O)[C@H]2[C@@H](c3ccc(-c4ccc(Cl)c(Cl)c4)cc3)N[C@@](CC(C)C)(C(=O)OC)[C@H]2C1=O	6%	-5	39%	4.7µM*	12µM*	u
C#CCOCCOCCOCCNc1nc(N2CCOCC2)nc(N2CCN(C(=O)CCCCCCCCCCNC(=O)[C@@H]([C@H](C)O)n3cc(C)nn3)CC2)n1	2%	-15	-7%	u	u	u
CC(C)NC(=O)c1onc(CSc2ccc(F)cc2)c1C(=O)NC(C)C	-1%	-3	-21%	9.3µM*	4.7µM*	-4%
CC(Sc1nc2ccccc2n1C)C(=O)NC(c1ccccc1)c1ccccc1 (stereo not given)	-30%	-16	-19%	5.9µM*	9.3µM*	-8%
CCCCN(CC)CCNC(=O)c1cc2c(=O)[nH]c3ccc(C)cc3c2s1	0%	-65*	u	8%	8.3µM*	-2%
CCc1ccc(CN(Cc2ccco2)c2cnc(S(C)(=O)=O)nc2C(=O)Nc2c(C)cccc2C)cc1	x	12	x	x	x	-1%
CC(C)(C)SC(=O)C[C@@H]1NS(=O)(=O)OC2CCCCC21 (stereo not given in full)	4%	40	13%	35%	18%	-9%
Cc1ccc2nc(N3C(=O)CNC3=S)sc2c1	-6%	-92*	u	-90%	u	6%
Cc1ccc(S(=O)(=O)c2nc(-c3ccc(F)cc3)oc2SCC(=O)NC2CCCCC2)cc1	x	19	x	x	x	-3%
COc1ccc(C)c2sc(N(Cc3cccnc3)C(=O)CCc3ccccc3)nc12	x	+	x	x	x	7%
O=C(Nc1ccccc1)c1cccc(S(=O)(=O)NCc2ccco2)c1	-11%	-7	u	55%	-8%	2%
COc1cc(C(=O)N2CCN(C(=O)c3cc(-c4ccccc4)n[nH]3)CC2)cc(OC)c1OC	0%	40	-2%	u	u	2%
Fc1cccc(Cl)c1/C=N/n1c(-c2cccnc2)n[nH]c1=S	6%	-8	1%	u	0%	20%
CC(C)(C)n1nnnc1C(c1cccnc1)N1CCOCC1 (stereo not given)	-1%	29	8%	25%	0%	4%
COc1cc2c(c(OC)c1)C(c1cccc(OC)c1OC)CC(=O)N2 (stereo not given)	2%	-28	-8%	u	-7%	9%
NC(=S)Nc1ccc(Cl)c(Cl)c1	0%	-60*	1%	27%	37%	11%
CN(CC(=O)Nc1ccccc1Cl)C(=O)COC(=O)c1ccccc1[N+](=O)[O-]	-4%	x	8%[8.37 µM]	31%	22%	0%
Nc1c(Cl)ncnc1N/N=C/c1cccc(O)c1	-1%	-22	11%	2%	51%	u
Cc1cc(C)c2sc(N(CCN(C)C)C(=O)CCS(=O)(=O)c3ccccc3)nc2c1	1%	u	7%	u	u	-20%
COc1ccc(OC)c(C2Nc3ccccc3NC3=C2C(=O)CC(C)(C)C3)c1 (stereo not given)	-6%	11	2%	4.1µM*	19%	-8%
O=C(NC(c1ccccc1)c1ccccc1)c1cccc(S(=O)(=O)NCc2ccccc2)c1	-4%	u	-6%	u	u	6%
CC(=O)Oc1ccc(C(=O)[C@H]2[C@H]3C(=O)N(c4ccc(C)cc4C)C(=O)[C@H]3[C@@H]3C=CC=NN32)cc1	0%	26	-10%	-29%	u	18µM*
CCNc1nc(SCCOc2ccc(Cl)cc2Cl)nc(N(C)C)n1	0%	-23	u	u	u	-1%
CCOc1cc(C(=O)N2CCC(CC3CC(c4ccc(Cl)cc4)=NO3)(C(=O)NCC3CCCCC3)CC2)cc(OCC)c1OCC (stereo not given)	1%	64	u	0.23µM*	0.29µM*	1%
COC(=O)CN(c1cccc(OC)c1)S(C)(=O)=O	14%	-22	-11%	5.9µM*	7%	8%
SMILES	SARS PLP yeast	HCMV inh	HCV inh	Pf growth 96h	Pf growth 48h	Sm TGR block
Cc1csc(NC(=O)/C=C/c2ccc3c(c2)OCO3)n1	10%	9	u	23%	161%	3%
COc1cc(CNCCN2CCOCC2)ccc1OCc1c(Cl)cccc1Cl	7%	x	u	47%	u	3%
NNC(=O)c1csc(-c2ccccc2)n1	-2%	12	7%	0%	11%	1%
CCOc1ccc(NC(=O)C[n+]2ccc(N(C)C)cc2)cc1	-7%	-97*	13%	u	0.66µM*	-7%
Cc1c(C(=O)N/N=C/c2ccccn2)nnn1-c1nonc1N	1%	-28	-14%	u	28%	1%
COc1ccccc1-c1cn(CC[C@H]2CC[C@@H](NS(=O)(=O)c3ccccc3C)[C@@H](CO)O2)nn1	x	27	x	x	x	x
O=c1cc(COc2ccccc2Cl)nc2scc(-c3ccccc3)n12	x	-88*	x	x	x	9%
O=C(NCc1ccco1)C(c1ccco1)N(CCc1ccccc1)C(=O)Cn1nnc2ccccc21 (stereo not given)	-5%	-7	-10%	2.3µM*	u	-24%
C[C@@H](C(=O)OCC(=O)NCCc1ccc(S(N)(=O)=O)cc1)N1C(=O)C2CCCCC2C1=O (stereo not given in full)	2%	-80*	-9%	5%	3%	16%
CC(=O)N/C(=C\c1ccccc1)C(=O)OCC(=O)N(CC(C)C)c1c(N)n(Cc2ccccc2)c(=O)[nH]c1=O	0%	4	u	-9%	-30%	-11%
COc1ccc(/C(C)=N/NC(=O)c2cccc(S(=O)(=O)N3CCCC3)c2)c(O)c1	-5%	-90*	3.2µM*	u	u	-2%
CCn1c(=O)c(C(=O)NCCc2ccccc2)c(O)c2ccccc21	-3%	0	-16%	13%	u	12%
Cc1ccc(C(=O)NCc2ccco2)cc1[N+](=O)[O-]	-2%	16	7%	29%	-1%	-22%
O=[N+]([O-])c1ccc(-[n+]2ccc3ccccc3c2)c([N+](=O)[O-])c1	6%	13	u	u	u	1.8µM*
COC(=O)c1cn(C(=O)c2cc(Cl)ccc2Cl)c2ccccc12	-1%	-2	-8%	13µM*	21%	-9%
Cc1cc(C)n2nc(SCC(=O)N3CCC(C(=O)O)CC3)nc2n1	-4%	154	-4%	x	x	x
COc1ccc(-c2c(C(F)(F)F)oc3c(CN4CCN(C)CC4)c(O)ccc3c2=O)cc1	2%	-6	3%	u	3.3µM*	4%
